Values joined by “and” are separate entries in the source; they are usually repeats but may differ in a detail not shown here. Equal values may be shown once. Results filed as inconclusive are left out. A call without a number means that no potency is given here. More than one record can exist for a structure, and the calls need not agree. Active and inactive are the calls of the source. The call rests on the fitted dose curve; in most records, active means well fitted cell-killing curve with a large enough effect in the repeat runs (not every such curve was filed as active); inconclusive means weak or mixed curves, or effect the other way; inactive means no such curve, though single readings can be large or run the other way.

From PubChem BioAssay (Tox21) come the findings set out here.
Potency means the concentration at half of the fitted maximal effect.

This experiment is described as follows: qHTS assay to identify small molecule antagonists of the farnesoid-X-receptor (FXR) signaling pathway - cell viability counter screen (AID 743221). Further: nearly all actives have a fitted effect of over 50% in size. The conditions noted are these: FXR-bla HEK293T viability, CellTiter-Glo luminescence, 16 h; series mostly up to 62.6 µM. The text has this: National Center for Advancing Translational Sciences [NCATS]
NIH Chemical Genomics Center [NCGC]
U.S. Environmental Protection Agency [EPA]
National Institutes of Environmental Health Sciences [NIEHS]
National Toxicology Program [NTP]
U.S. Food and Drug Administration [FDA]
The farnesoid-X-receptor (FXR), a nuclear hormone receptor, is highly expressed in liver, intestine, kidney and adrenal cortex. Natural ligands of FXR are the bile acids (Cholic acid, Chenodeoxy cholic acid etc). FXR is an important regulator of diverse metabolic pathways, including the bile acid homeostasis, lipid and glucose metabolisms. FXR regulates the expression of target genes by binding either as a monomer or as a heterodimer with the retinoid X receptor (RXR). Numerous studies have reported that FXR exerts protective function during cholestasis, diabetes, liver regeneration, and cancer. To identify compounds that inhibit FXR signaling, GeneBLAzer FXR-UAS-bla HEK 293T cell line (Invitrogen, Carlsbad, CA) containing a beta-lactamase reporter gene under the control of a UAS response element was used to screen the Tox21 10K compound library. The cytotoxicity of the Tox21 compound library against the FXR-bla cell line was tested in parallel by measuring the cell viability using CellTiter-Glo assay in the same wells.
Tox21 Assay Protocol Summary:
FXR-bla cells were dispensed at 5000 cells/5uL/well in 1536-well black wall/clear bottom plates using a Multidrop Combi (Thermo Fisher Scientific, Waltham, MA) dispenser. After the assay plates were incubated at 37 C and 5% CO2 for 5 h, 23 nL of compounds dissolved in DMSO, positive controls or DMSO only was transferred to the assay plate by a Pintool station (Kalypsys, San Diego, CA), followed by addition of 1 uL Chenodeoxycholic acid (50 uM, final concentration in the wells). The assay plates were incubated at 37C for 16 h. After 1 uL of LiveBLAzerTM B/G FRET substrate was added using a Bioraptr Flying Reagent Dispenser (FRD) workstation (Beckman Coulter, Indianapolis, IN), the plates were incubated at room temperature for 2 h, and fluorescence intensity was measured by an Envision plate reader (PerkinElmer, Shelton, CT). For cell viability readout that measures cytotoxicity, 4uL/well of CellTiter-Glo reagent was added into the assay plates using a Bioraptr FRD. After 30 min incubation at room temperature, the luminescence intensity in the plates was measured using a ViewLux plate reader (PerkinElmer).
Take `CC(=O)/C=C/c1ccc2c(c1)OCO2`: the Potency entry was “inactive”.

In the case of `CC(C)CC(C)(c1ccc(O)cc1)c1ccc(O)cc1`, the Potency was 55.1 µM (active) and inactive. As for `CC(=O)[O-].CC(=O)[O-].O.O.[Cd+2]`, the Potency is 1.21 µM (active). As to `CCCCCCCCCC[N+](C)(C)CCCCCCCCCC`, the Potency is 54.9 µM (active). `O=[N+]([O-])c1ccc(Oc2ccc(C(F)(F)F)cc2[N+](=O)[O-])cc1`: the Potency result was “inactive”. Take `BrC(Br)Br`: the Potency result was “inactive”. Turning to `C[C@]12CC[C@H]3[C@@H](CCC4=CC(=O)CC[C@@]43C)[C@@H]1CC[C@@H]2O`, the Potency result was “inactive”. To `Clc1ccc(CSC(Cn2ccnc2)c2ccc(Cl)cc2Cl)cc1` (stereo not given) belongs 23.7 µM (active); to `CCC[CH2][Sn]([CH2]CCC)([CH2]CCC)[O]C(=O)c1ccccc1`, 2.45 µM (active); to `CN(C)C1CSSSC1`, “inactive”. Regarding `CCOCn1c(-c2ccc(Cl)cc2)c(C#N)c(Br)c1C(F)(F)F`, the Potency is 27.5 µM (active). In the case of `CN(C)S(=O)(=O)N(SC(F)(Cl)Cl)c1ccccc1`, the Potency was 43.6 µM (active).

Consider `Cc1ccc(OP(=O)(Oc2ccccc2)Oc2ccccc2)cc1`, for which the Potency result is “inactive”. For the molecule `Cc1cc(C(F)(C(F)(F)F)C(F)(F)F)ccc1NC(=O)c1cccc(I)c1C(=O)NC(C)(C)CS(C)(=O)=O`, the Potency entry is “inactive”. With `O=C(NC(=O)c1c(F)cccc1F)Nc1cc(Cl)c(OC(F)(F)C(F)F)c(Cl)c1` the entry was “inactive”; with `O=c1c(C2CC(c3ccc(-c4ccc(Br)cc4)cc3)Cc3ccccc32)c(O)sc2ccccc12` (stereo not given), “inactive”; with `CN(C)c1ccc(N=Nc2ccccc2)cc1`, “inactive”. Regarding `CCCOCC(=Nc1ccc(Cl)cc1C(F)(F)F)n1ccnc1`, the Potency was 21.9 µM (active).

On to `N#CCCSCCC#N`, for which the Potency entry is “inactive”. Turning to `S=C(SSC(=S)N1CCCCC1)N1CCCCC1`, the Potency is 0.211 µM (active). As to `[Cl][Sb]([Cl])[Cl]`, the Potency result was “inactive”. In the case of `CCN`, the Potency entry was “inactive”.

Turning to `CC(Cc1ccc(C(C)(C)C)cc1)CN1C[C@@H](C)O[C@@H](C)C1` (stereo not given in full), the Potency result is “inactive”. Regarding `C[C@H]1CC[C@@H]2[C@@H](C)[C@H]3[C@H](C[C@H]4[C@@H]5CC=C6CC(O[C@@H]7O[C@H](CO)[C@H](O)[C@H](O[C@@H]8O[C@H](CO)[C@@H](O)[C@H](O)[C@H]8O)[C@H]7O[C@H]7O[C@@H](C)[C@H](O)[C@@H](O)[C@H]7O)CC[C@]6(C)[C@H]5CC[C@]34C)N2C1` (stereo not given in full), the Potency was 14.3 µM (active). Consider `N#CC(Cl)Cl`, for which the Potency entry is “inactive”. `COc1cc(N)c(Cl)cc1C(=O)NC1CN2CCC1CC2` (stereo not given): the Potency entry is “inactive”. For `CCCCCCCCCCCCCCCC[N+](C)(C)C`, the Potency is 23.7 µM (active) and 49 µM (active). As for `O=C1NCN(c2ccccc2)C12CCN(CC1COc3ccccc3O1)CC2` (stereo not given), the Potency entry is “inactive”. On to `CCOC(=O)CC(=O)CCl`, for which the Potency result was “inactive”.

Regarding `CC(=O)[O-].CC(=O)[O-].[Hg+2]`, the Potency is 3.09 µM (active). With `C[C@@H]1CC[C@@]2(OC1)O[C@H]1[C@@H](O)[C@H]3[C@@H]4CC[C@H]5C[C@@H](O[C@@H]6O[C@H](CO)[C@H](O[C@@H]7O[C@H](CO)[C@@H](O)[C@H](O[C@@H]8OC[C@@H](O)[C@H](O)[C@H]8O)[C@H]7O[C@@H]7O[C@H](CO)[C@@H](O)[C@H](O[C@@H]8O[C@H](CO)[C@@H](O)[C@H](O)[C@H]8O)[C@H]7O)[C@H](O)[C@H]6O)[C@H](O)C[C@]5(C)[C@H]4CC[C@]3(C)[C@H]1[C@@H]2C`, the Potency was 23.2 µM (active). As to `CCOC(=O)C1(c2ccccc2)CCN(CCC(C#N)(c2ccccc2)c2ccccc2)CC1`, the Potency result is “inactive”.

Consider `COc1ccc(N)cc1N`, for which the Potency result was “inactive”.

Take `CN(C)[C@@H]1C(=O)C(C(N)=O)=C(O)[C@@]2(O)C(=O)C3=C(O)c4c(O)ccc(Cl)c4[C@@](C)(O)[C@H]3C[C@@H]12`: the Potency entry was “inactive”. In the case of `Cc1cc(C)cc(OP(=O)(Oc2cc(C)cc(C)c2)Oc2cc(C)cc(C)c2)c1`, the Potency result is “inactive”. With `CCCN(CCC)CCc1c[nH]c2ccccc12`, the Potency entry is “inactive”.

As to `O=C(CCl)C(Cl)Cl`, the Potency was 49.4 µM (active). For `Clc1ccc(-c2ccc(Cl)c(Cl)c2Cl)c(Cl)c1Cl`, the Potency result was “inactive”.

Take `CC1(C)C(/C=C(\Cl)C(F)(F)F)C1C(=O)OC(C#N)c1cccc(Oc2ccccc2)c1` (stereo not given): the Potency result was “inactive”.

For `CC(=O)c1cc(C(C)(C)C)cc2c1CCC2(C)C`, the Potency result is “inactive”.
